Hits are enriched below; roughly 2.5% of the tested compounds scored in any of these assays.
PG9 Ab binder – small molecules binding HIV-1 gp120 antibody PG9; AID 624416; hit rate 0.43% among 360,000; TR-FRET gp120-PG9 antibody binding; inhibition, % at 6.7 µM; in the data active = inhibition above about 8.5%
rCAG binder – molecules binding r(CAG) RNA repeats; r(CAG) RNA repeat, TO-PRO-1 dye displacement fluorescence; inhibition, % at 3 µM; hit rate 1.3% among 370,000;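 active = inhibition above the plate cutoff, the mean of all test compounds on that plate plus 3 SD, cut at about 35% in these data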;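 also: higher means more dye released from RNA so lower well fluorescence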
ABCB6 inh MLPCN – inhibitors of human ABC transporter ABCB6; Q9NP58; K562-ABCB6 porphyrin accumulation, flow cytometry, 1 h; active compounds read low; fluorescence ratio to DMSO, % at 10 µM; hit rate 0.19% among 360,000;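 active = fluorescence ratio to DMSO below 75%, the collection mean minus 3 SD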;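 also: signal is porphyrin accumulated inside mitochondria; lower ratio means ABCB6 inhibition with less porphyrin fluorescence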
Granule exo inh – lytic granule exocytosis inhibition | TALL-104 LAMP-1 surface exposure, flow cytometry; cells stimulated with thapsigargin and PMA | inhibition, % at 10 µM | hit rate 0.66% among 360,000 | AID 651702;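 active = inhibition above about 55%, limit read from the data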
rCAG bind conf – r(CAG) RNA repeat binding, confirmation; TO-PRO-1 dye displacement fluorescence; shares compounds with rCAG binder; inhibition, % at 3 µM; AID 652065; hit rate 70% among 4,300;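 active = inhibition above a per-plate cutoff, the mean inhibition of sample wells plus 3 SD, cut at about 35% in these data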;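 also: loss of TO-PRO-1 fluorescence as compound displaces dye from 1x1 AA loop RNA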
dCAG dye counter – disrupts DNA CAG TO-PRO-1 complex, flagging rCAG hits; shares compounds with rCAG binder; d(CAG) DNA oligo TO-PRO-1 dye displacement, fluorescence; inhibition, % at 3 µM; hit rate 94% among 4,300; AID 652068;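 active = inhibition above its plate's cutoff, the mean test-well inhibition plus 3 SD, cut at about 4.8% in these data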;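 also: hits displace the dye from DNA and so lower well fluorescence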
dCAG dye DR – counter-screen for rCAG binders: inhibitors of DNA CAG TO-PRO-1 complex | shares compounds with rCAG binder | AID 686960 | IC50, µM | hit rate 20% among 250 | DNA CAG/GTC duplex TO-PRO-1 dye displacement fluorescence; in the data active = IC50 below about 10 µM
Large screens that a line does not name were inactive (follow-up assays come after a bar, where shown).

O=C(O)c1cccc(NC(=S)NC(NC(=O)c2cccc([N+](=O)[O-])c2)C(Cl)(Cl)Cl)c1 (stereo unspecified)	rCAG binder 53 | rCAG bind conf inactive | dCAG dye counter 8.7
O=C(O)CCCCN1C(=O)/C(=C\c2ccc(OCc3ccccc3)c(OCc3ccccc3)c2)SC1=S	none
CCC(C(=O)Nc1ccccc1C(=O)N1CCCC1)N1C(=O)c2ccccc2C1=O (stereo unspecified)	none
Cc1ccc(S(=O)(=O)NC(=O)C2(C)CCN2C(=O)C2(c3ccc(Cl)cc3)CC2)cc1 (stereo unspecified)	rCAG binder 57.1 | rCAG bind conf inactive | dCAG dye counter 5.7
CC(=O)Nc1ccc(S(=O)(=O)CC(=O)CS(=O)(=O)c2ccc(NC(C)=O)cc2)cc1	rCAG binder 39 | rCAG bind conf inactive | dCAG dye counter inactive
O=C(Nc1ccccc1C(=O)O)/C(=C/c1ccc(Cl)cc1Cl)NC(=O)c1ccco1	rCAG binder 52 | rCAG bind conf inactive | dCAG dye counter 6.0
Cc1ccc(CN2CCCCC(NC(=O)c3ccc(COc4ccccc4)cc3)C2=O)cc1 (stereo unspecified)	none (no result: PG9 Ab binder, ABCB6 inh MLPCN, Granule exo inh)
CCOc1cc(/C=N/Nc2cccc(C(=O)O)c2)ccc1OC(=O)c1ccccc1	rCAG binder 36 | rCAG bind conf 82 | dCAG dye counter 51
COC(=O)CSc1nnc(-c2ccc(NS(=O)(=O)c3ccc(C)c(C)c3)cc2)o1	none (no result: PG9 Ab binder, ABCB6 inh MLPCN, Granule exo inh)
CCOC(=O)C1=C(C)N=c2s/c(=C\c3ccc(OCC(=O)O)cc3)c(=O)n2C1c1ccc(Cl)cc1 (stereo unspecified)	rCAG binder 55 | rCAG bind conf 73 | dCAG dye counter 36
O=C(CNC(=O)c1sc2ccccc2c1Cl)NCc1cccnc1	none
O=C(O)CN1C(=O)/C(=C\c2ccccc2OCc2ccc(F)cc2)SC1=S	rCAG binder 84 | rCAG bind conf 72 | dCAG dye counter 31 | dCAG dye DR inactive
NS(=O)(=O)c1ccc2nc(NC(=O)Nc3ccc(F)cc3)sc2c1	rCAG binder 57 | rCAG bind conf inactive | dCAG dye counter 24
Cc1nn(-c2ccccc2)c(Cl)c1/C=C1\SC(=S)NC1=O	rCAG binder 64.6 | rCAG bind conf 64.3 | dCAG dye counter 17.8
CCc1nnc(NS(=O)(=O)c2ccc(NC(=O)/C=C/c3ccccc3Cl)cc2)s1	rCAG binder 86 | rCAG bind conf 82 | dCAG dye counter 54
COc1cc(-c2cc(C(=O)Nc3ccc(S(=O)(=O)Nc4ncccn4)cc3)c3ccccc3n2)cc(OC)c1OC	none
O=C(CCC(=O)N1CCOc2ccc(Cl)cc21)NCCCN1CCC(Cc2ccccc2)CC1	none
COc1ccc(C(=O)Nc2ccc(C(=O)O)cc2NC(=O)c2ccc(OC)cc2)cc1	rCAG binder 36 | rCAG bind conf inactive | dCAG dye counter inactive
COc1ccc(CCC(=O)NCC(=O)OCc2ccccc2)cc1	none
CCOC(=O)C1Nc2ccc(C(F)(F)F)cc2C2c3ccccc3CC12 (stereo unspecified)	none
CS(=O)(=O)Nc1ccc(C(=O)CC(=O)Nc2ccc([N+](=O)[O-])cc2)cc1	rCAG binder 37 | rCAG bind conf inactive | dCAG dye counter 9.4
N#Cc1ccc(S(=O)(=O)N2CCCc3nc(-c4ccccc4)ccc32)cc1	none (no result: ABCB6 inh MLPCN, Granule exo inh)
CCNC(=O)C1(C)CCN(C(=O)c2ccc(C(=O)OC)cc2)C1 (stereo unspecified)	none
CC(=O)N1CCOc2ccc(S(=O)(=O)NC(C)c3ccccc3)cc21 (stereo unspecified)	none
Cc1ccnc(NS(=O)(=O)c2ccc(NC(=O)c3cc(-c4ccc(Br)cc4)nc4ccccc34)cc2)n1	rCAG binder 39 | rCAG bind conf 72 | dCAG dye counter 33 | dCAG dye DR inactive
CN(CC(=O)N1CCN(c2ccccc2)CC1)C1CCCc2ccccc21 (stereo unspecified)	none
O=C(CCCN1CCN(c2ccccc2)CC1)c1ccc(F)cc1	none
CCCN(CCO)C1CCN(CCc2ccccc2)CC1	none
Cc1nc2c(Br)cc(Br)cc2c(=O)n1-c1ccccc1NC1OCC(O)C(O)C1O (stereo unspecified)	none
O=C(O)c1cccc(S(=O)(=O)N2CCC(n3nnc4cc(C(F)(F)F)ccc43)CC2)c1	none
